This is part of a sample that, as a whole, favours compounds with a hit. Of some 79,000 tested, about 15% had one in any assay. Unmarked numbers belong to inactive results. Active and inactive are the calls of the source. Rule as the data show it: active = growth inhibition above about 70%; inactive = the rest.
How the values were obtained:
[1] = NCI Yeast Anticancer Drug Screen. Data for the rad50 strain (AID 155);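 also: 0% = growth of vehicle-only cultures of the same strain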; details: S. cerevisiae rad50 strain growth inhibition, stronger effect = higher value
Procedure, shortened: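 A DNA repair-deficient yeast mutant serves as the test organism; compound-induced growth inhibition is calculated against vehicle-treated cells.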

[2] = NCI Yeast Anticancer Drug Screen. Data for the mec2-1 strain (AID 157); details: S. cerevisiae mec2-1 strain, stronger effect = higher value
Procedure, shortened: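 Vehicle-treated cultures served as reference for growth inhibition of compound-exposed mec2-1 yeast.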

[3] = NCI Yeast Anticancer Drug Screen. Data for the sgs1 mgt1 strain (AID 161);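 also: 0% = growth of cultures given vehicle only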; details: S. cerevisiae sgs1 mgt1 strain, stronger effect = higher value
Procedure, shortened: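 Genetically altered yeast, compound exposure, growth inhibition relative to vehicle.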

[4] = NCI Yeast Anticancer Drug Screen. Data for the cln2 rad14 strain (AID 165);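 also: 0% = growth equal to vehicle treated cultures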; details: S. cerevisiae cln2 rad14 strain, stronger effect = higher value
Procedure, shortened: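 Each compound was tested on cln2 rad14 yeast. Inhibition of growth was calculated against vehicle-exposed controls.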

[5] = NCI Yeast Anticancer Drug Screen. Data for the bub3 strain (AID 167); details: S. cerevisiae bub3 mutant strain, stronger effect = higher value
Procedure, shortened: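 Inhibition values come from growth of compound-treated mutant yeast normalised to vehicle-treated controls.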

[6] = NCI Yeast Anticancer Drug Screen. Data for the mlh1 rad18 strain (AID 175); details: S. cerevisiae mlh1 rad18 strain growth inhibition, stronger effect = higher value
Procedure, shortened: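 Vehicle-treated cultures served as the reference for growth inhibition in a yeast strain carrying DNA damage repair alterations exposed to each compound.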

[7] = at 5.0 µM (retest, dose inferred, filed as 0.5)
[8] = at 50.0 µM (retest, dose inferred, filed as 5.0)

| Compound | growth inhibition [1, 7] | growth inhibition [1, 8] | growth inhibition ([1]; at 50.0 µM) | growth inhibition [2, 7] | growth inhibition [2, 8] | growth inhibition ([2]; at 50.0 µM) | growth inhibition [3, 7] | growth inhibition [3, 8] | growth inhibition ([3]; at 50.0 µM) | growth inhibition [4, 7] | growth inhibition [4, 8] | growth inhibition ([4]; at 50.0 µM) | growth inhibition [5, 7] | growth inhibition [5, 8] | growth inhibition ([5]; at 50.0 µM) | growth inhibition [6, 7] | growth inhibition [6, 8] | growth inhibition ([6]; at 50.0 µM) |
| --- | --- | --- | --- | --- | --- | --- | --- | --- | --- | --- | --- | --- | --- | --- | --- | --- | --- | --- |
| FC(F)(F)c1nc2ccc(SSc3ccc4nc(C(F)(F)F)[nH]c4c3)cc2[nH]1 | -8% | 17% | 96% (active) | 13% | 20% | 93.8% (active) | -3% | 12% | 96.6% (active) | 8% | -32% | 92.3% (active) | 1% | 14% | 95.5% (active) | 2% | -6% | 97.2% (active) |
| CC1=CC2OC3CC4OC(=O)/C=C/C=C/C(C(C)O)OCC(O)C(C)CC(=O)OCC2(CC1O)C4(C)C31CO1 (configuration not stated) | 39% | 96% (active) | 90.4% (active) | 40% | 99% (active) | 91.9% (active) | 48% | 94% (active) | 92.2% (active) | 34% | 94% (active) | 90.3% (active) | 25% | 95% (active) | 91% (active) | 42% | 98% (active) | 89.2% (active) |
| O=P1(NCCCl)OC(c2ccccc2)=CCN1CCCl (configuration not stated) | -1% | -1% | 97.9% (active) | -5% | 6% | 94.1% (active) | 1% | -1% | 99% (active) | -2% | 5% | 96% (active) | -2% | -1% | 89.6% (active) | -3% | 1% | 98.8% (active) |
| C[C@H]1C/C=C/[C@H]2[C@@H]3O[C@]3(C)[C@@H](C)[C@H]3[C@H](Cc4ccccc4)NC(=O)[C@]32OC(=O)O/C=C/[C@@](C)(O)C1=O | 21% | 30% | 72.7% (active) | 19% | 53% | 91.3% (active) | 19% | 14% | 32.7% | 25% | 36% | 67.3% | 28% | 48% | 83.2% (active) | 17% | 46% | 81.8% (active) |
